# Screens: PubChem BioAssay, National Center for Advancing Translational Sciences (NCATS)
# TSG101-PTAP inh: TSG101-PTAP interaction inhibition, HIV-1 budding. Q99816. Fluorescence polarization, FITC-PTAP peptide/Tsg101, 20 min. Potency, µM (highest dose often 115 µM), actives largely listed as inhibitors. 44,000 tested, under 10 active. AID 1347069; note: potency is the fitted concentration of half-maximal effect; 0% is about no effect
#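 Read-out is FITC fluorescence polarization. Compounds were added to Tsg101 binding domain (10 uM final), then FITC-PTAP peptide (50 nM final), 20 min at r.t. Total S+P intensity flags fluorescent compounds.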
# NTMT1 inh: inhibitors of human N-terminal methyltransferase NTMT1 | Q9BV86 | NTMT1 MTase-Glo SAH luminescence, purified enzyme | Potency, µM (top dose mostly 114 µM), for inactives: at the highest dose activity change, negative = inhibition, most hits filed as inhibitors | actives 2.5% (n = 59,000) | AID 1645870;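 note: potency is the fitted concentration of half-maximal effect; plate controls were DMSO vehicle for no effect and no enzyme for full effect; nearly all actives have a fitted effect of over 65% in size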
# Target sequence (Q9BV86 whole entry, looked up): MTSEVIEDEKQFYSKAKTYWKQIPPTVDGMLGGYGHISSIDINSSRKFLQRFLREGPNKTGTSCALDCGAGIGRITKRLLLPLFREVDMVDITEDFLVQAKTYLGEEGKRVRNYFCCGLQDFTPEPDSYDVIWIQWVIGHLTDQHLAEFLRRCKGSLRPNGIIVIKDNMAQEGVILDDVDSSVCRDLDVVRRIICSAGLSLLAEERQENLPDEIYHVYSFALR
# GPR32 ag: agonists of human resolvin D1 receptor DRV1 (GPR32). actives 2.5% (n = 48,000). activation, % at 76.9 µM. O75388. CHO-K1 GPR32 beta-arrestin PathHunter luminescence, 90 min; zero percent set by DMSO-only wells;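 active = activation of at least 60% and not above a set upper limit, about 1 call in 100 departs from these limits; inconclusive = activation of 40% to 60%, or above that upper limit; inactive = activation under 40%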; note: 0% is about no effect
#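 Luminescent readout of beta-Gal complementation quantifies ligand-induced beta-arrestin association with GPR32 in CHO-K1 cells; 90 min compound incubation at 37 °C, detection 1 h at room temperature.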
# FH mod: Identification of activators of human fumarate hydratase by quantitative high-throughput screening; Fumarate hydratase, mitochondrial (Homo sapiens), P07954; FH coupled MDH/diaphorase resazurin fluorescence, 15 min; Potency, µM (series often up to 79.9 µM), without a hit: at the top dose activity change, negative = inhibition, actives largely listed as inhibitors; actives 0.22% (n = 54,000); AID 1347055, 2019; note: potency is the fitted concentration of half-maximal effect; % is set by controls: 0 for no effect and ±100 for the full control effect; the screen sought activators but most active calls are inhibition curves; nearly all actives have a fitted effect of over 45% in size
# GALK inhibitor: inhibitors of human galactokinase (GALK) | P51570 | recombinant GALK, Kinase-Glo ATP luminescence, 1 h | Potency, µM (top dose mostly 57.5 µM), without a hit: top-dose activity, negative = inhibition, usual class: inhibitors | 44,000 tested, under 10 active | AID 1347072;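 note: plate controls were full GALK reaction for no effect and reaction lacking GALK for full effect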
# Target sequence (P51570 whole entry, looked up): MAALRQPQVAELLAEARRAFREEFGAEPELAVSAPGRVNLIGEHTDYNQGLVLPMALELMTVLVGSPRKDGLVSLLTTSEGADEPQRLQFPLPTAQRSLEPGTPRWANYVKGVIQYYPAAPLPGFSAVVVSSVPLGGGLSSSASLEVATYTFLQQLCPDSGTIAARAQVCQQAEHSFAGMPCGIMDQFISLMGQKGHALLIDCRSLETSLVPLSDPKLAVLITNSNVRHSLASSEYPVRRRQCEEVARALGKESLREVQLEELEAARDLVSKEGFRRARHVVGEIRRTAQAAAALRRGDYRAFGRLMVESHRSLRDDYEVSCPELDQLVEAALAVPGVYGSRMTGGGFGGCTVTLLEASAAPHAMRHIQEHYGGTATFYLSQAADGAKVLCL
#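 5 nM GALK; 35 uM ATP; 100 uM D-galactose; 20 mM HEPES pH 8.0, 5 mM MgCl2, 60 mM NaCl, 1 mM DTT, 0.01% BSA; 1 h RT; Kinase-Glo Plus luminescence.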
# B2AR arrestin ag: ADRB2 beta-arrestin recruitment; HTLA Tango cells, beta-arrestin recruitment, luciferase luminescence, 18 h; P07550; Potency, µM (titrated, usually from 46.1 µM), hits mostly activators; 44,000 tested, under 10 active; AID 1347077;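 note: potency is the fitted concentration of half-maximal effect; 0% = DMSO and full agonism = EC100 isoproterenol or metaproterenol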
#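 Tango cells (recombinant beta2-AR, beta-arrestin, tTA-driven luciferase), 1500/well in DMEM 1% FBS, treated 18 h at 37 °C with compounds up to 46 µM; luciferin mix added, luminescence read after 15 min; %activity curves fitted and curve-classed.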
# Numbers without * were called inactive; i = inactive; ? = inconclusive; · = no result given; ! = not active in a repeat; [ ] = remark or other dose. Compounds with a hit are over-represented: about 3.7% of the library has one in this group of screens. Unless noted, calls come from the whole dose curve; as a rule, active = well fitted curve in the direction sought with a large enough effect; inconclusive = small, poorly fitted or top-dose-only effect, or another doubt; inactive = no such curve, though single readings can be large; an effect the other way counts as inactive or inconclusive.
SMILES,TSG101-PTAP inh,NTMT1 inh,GPR32 ag,FH mod,GALK inhibitor,B2AR arrestin ag
Cc1ccccc1C(=O)Nc1nnc(SCc2cc(=O)n3ccccc3n2)s1,i,-4%,2,-7%,4%,i
COC1CC(OC2CCC3(C)C(=CCC4C3CCC3(C)C(C(C)O)CCC43O)C2)OC(C)C1OC1OC(C)C(OC2OC(COC3OC(COC4OC(CO)C(O)C(O)C4O)C(O)C(O)C3O)C(O)C(O)C2O)C(OC)C1O (centres undefined),·,9%[12.6 µM],·,-1%[20.6 µM],·,·
CC1(CO)CC(O)[C@]2(C(=O)O)CCC34CC3(C=CC3[C@]5(C)C(CC[C@]34C)C(C)(CO)[C@@H](O)[C@H](O)[C@@H]5O)C2C1 (some centres undefined),·,-15%[29.8 µM],·,-4%[53.3 µM],·,·
CCNC(=O)Nc1ccc(-c2nc3c(c(N4CCOC[C@@H]4C)n2)CCN(C2COC2)C3)cc1,·,2%,·,·,·,·
CC(=O)Oc1ccc2c(c1)CC[C@@H]1[C@@H]2CC[C@]2(C)[C@@H](O)CC[C@@H]12,·,25µM*,?,-14%[53.3 µM],·,·
COc1ccc(Nc2ncnc3c2nc2n3CCCCC2)cc1,i,1%,77*,4%,-3%,i
COC(=O)c1ccc(=O)c2nc3/c(=C/O)c(O)cc(=O)c3[nH]c12,·,35µM*,·,-6%,·,·
CC(C)N(CCCNC(=O)Nc1ccc(C(C)(C)C)cc1)C[C@H]1O[C@@H](n2cc(Br)c3c(N)ncnc32)[C@H](O)[C@@H]1O,·,8.9µM*,·,3%,·,·
CC(=O)NC1CCN(c2nc(-c3ccc(Br)cc3)cs2)CC1,·,-8%[57.5 µM],·,·,·,·
COc1ccc(C(=O)Nc2ccc3nc4n(c(=O)c3c2)CCCCC4)cc1OC,i,4%,11,-12%,3%,i
O=C(Nc1ccc(N2CCC(N3CCCCC3)CC2)c(C(=O)O)c1)c1ccccc1,i,50µM*,26,-4%,3%,i
Oc1cccc2cc(CNc3ccccc3F)cnc12,·,19%,·,·,·,·
CC(C=CC1=C(C)CCCC1(C)C)=CC=CC(C)=CC(=O)Nc1ccc(O)cc1,·,1%,·,-9%,·,·
Cc1cccc(C(=O)Nc2ccc(N3CC=C(c4ccccc4C)CC3)c(C(=O)O)c2)c1,i,40µM*,10,-5%,0%,i
N#Cc1ccc(NS(=O)(=O)c2ccc(NC(=O)Cc3ccc(F)c(Cl)c3)cc2)cc1,·,9%,·,·,·,·
CN(C)C(=O)c1cc2cnc(Nc3ccc(N4CCNCC4)cn3)nc2n1C1CCCC1,·,4%,·,14%,·,·
CC1=C(C(=O)OC2CCCC2)C(c2c(Cl)cccc2Cl)CC(=O)N1 (centres undefined),i,-4%,82*,-18%,-9%,i
Cc1n[nH]c(C)c1S(=O)(=O)N1CCCC(C(=O)Nc2ccc(Cl)cc2)C1 (centres undefined),i,-3%,107*,-6%,0%,i
Cc1oc2ccc(O)c(CN3CCCC3)c2c1C(=O)Nc1ccc(C(C)C)cc1,i,·,118*,·,4%,i
CC(=O)Nc1ccc2nc(SCCOc3ccccc3Cl)sc2c1,i,23%,69*,?,1%,i
Cc1cccc(NC(=O)c2c(NC(=O)c3ccccc3)sc3c2CCCC3)c1,i,45µM*,-3,-12%,-4%,i
CCOc1ccc(Nc2ncnc3c2nc2n3CCCCC2)cc1,i,-27%,85*,-16%,1%,i
COCCCNC(=O)c1ccc(Cn2c(=O)c3ccccc3n(CC(=O)Nc3ccc(C)cc3C)c2=O)cc1,i,?,7,-22%,7%,i
Cn1cc(C2=C(c3c4n(c5ccccc35)CCC(CN)C4)C(=O)NC2=O)c2ccccc21 (centres undefined),·,40µM*!,·,-7%[53.3 µM],·,·
COc1ccc2c(CNC3CCC(C)CC3)c(C(=O)O)n(Cc3ccc(F)cc3)c2c1 (centres undefined),i,9%,91*,?,-2%,i
SMILES,TSG101-PTAP inh,NTMT1 inh,GPR32 ag,FH mod,GALK inhibitor,B2AR arrestin ag
COc1ccc(Nc2cc(C)c3cc(NC(=O)COc4cccc(C)c4)ccc3n2)cc1,i,17%,72*,-24%,4%,i
O=C(NCCN1CCN(c2cccc3c2OCCO3)CC1)c1ccc(F)cc1,·,2%[57.5 µM],·,3%,·,·
O=C(/C=C/c1cn(CC(O)CN2CCCCCC2)c2ccccc12)c1ccc(Br)cc1 (centres undefined),i,?,88*,-9%,-2%,i
COc1ccc(CNC(=O)c2cc(-c3cccc(Cl)c3)on2)cc1,i,·,66*,·,-4%,i
NS(=O)(=O)c1cccc2c1c([N+](=O)[O-])cc1nc(O)c(O)nc12,·,·,-25,18µM*,·,·
Cc1nn2c(=O)cc(COC(=O)c3ccc(NC(=O)COc4ccc(C)c(C)c4)cc3)nc2s1,i,12%,20,-26%,1%,i
COc1ccccc1S(=O)(=O)Cc1ccc(C(=O)NCc2ccc(Cl)cc2)o1,i,-3%,98*,-7%,1%,i
COc1cccc(C2c3c(ncn(-c4ccccc4C#N)c3=N)Oc3ccc4ccccc4c32)c1 (centres undefined),·,79µM*,·,·,·,·
O=C(Cc1ccc(Cl)c(Cl)c1)Nc1ccc([S+](=O)([O-])Nc2nnc(-c3ccccn3)s2)cc1,·,79µM*,·,·,·,·
CCOc1ccccc1C(=O)N1CCC(c2nc3ccccc3o2)CC1,i,89µM*,1,-6%,1%,i
CCOc1ccc(OCC)c(NC(=O)C(NS(=O)(=O)c2ccc(Br)s2)c2ccccc2)c1 (centres undefined),i,4%,85*,7%,1%,i
O=S(=O)(Nc1ccc2nc(-c3ccc(F)cc3)oc2c1)c1ccccc1,i,6%,?,?,6%,i
CC(NC(=O)CC(=O)O)c1nc2ccccc2c(=O)[nH]1 (centres undefined),·,11%[57.5 µM],·,-2%,·,·
Cc1c(Cl)cccc1NS(=O)(=O)c1ccc(NS(=O)(=O)c2ccc3c(c2)OCCO3)cc1,i,1%,68*,?,1%,i
COc1ccc(CNC(=O)c2nc(Cn3nc(C)c(Br)c3C)no2)cc1OC,i,89µM*,42,-1%,7%,i
Cc1cc(=O)n(Cc2ccccc2)c2c1c(C)nn2C,i,-4%,?,-28%,-3%,i
CCOC(=O)C1CCCN(C(=O)Cn2c(=O)cc(C)c3c(C)nn(C)c32)C1 (centres undefined),i,-6%,81*,0%,-2%,i
